Laboratory results from the supplement of paper PMC9794691.
± gives the standard deviation of the averaged measurements.

Legend:
Assay in all cases: area under confluence curve of osimertinib + compound combination regimen (DTP regrowth); compare to osimertinib-only DTP control AUC of the same experiment (AUC (confluence x time, arbitrary))
PC9 = tested on: PC9
Procedure, shortened: (§1)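 The area under the IncuCyte confluence–time curve, calculated in Prism and taken as the median of triplicates where available, is the value reported. It was measured in EGFR-mutant NSCLC lines that received the EGFR inhibitor either alone, followed by a test compound, or together with a fixed-dose test compound until the persister stage (10–21 days) and then drug-free medium. Medium was refreshed every 3–4 days until the inhibitor-only wells were confluent again.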

H1975 = conditions: test compound dose 100 nM, DMSO control AUC in same experiment: 14522
Procedure, shortened: as §1

HCC2279 = conditions: test compound dose 100 nM, DMSO control AUC in same experiment: 27284
Procedure, shortened: as §1

HCC2935 = conditions: test compound dose 100 nM, DMSO control AUC in same experiment: 11459
Procedure, shortened: as §1

HCC4006 = conditions: test compound dose 100 nM, DMSO control AUC in same experiment: 10921
Procedure, shortened: as §1

HCC827 = conditions: test compound dose 100 nM, DMSO control AUC in same experiment: 48895
Procedure, shortened: as §1

II-18 = conditions: test compound dose 100 nM, DMSO control AUC in same experiment: 13556
Procedure, shortened: as §1

## Oc1nc(-c2ccc(C(F)(F)F)cc2)nc2c1CSCC2 + C=CC(=O)Nc1cc(Nc2nccc(-c3cn(C)c4ccccc34)n2)c(OC)cc1N(C)CCN(C)C [osimertinib]
PC9; test compound dose 300 nM, dosing schedule: sequential, osimertinib-only DTP control AUC in same experiment: 12502, DMSO control AUC in same experiment: 49143
  area under confluence curve: 9570
PC9; test compound dose 300 nM, dosing schedule: upfront, osimertinib-only DTP control AUC in same experiment: 28310, DMSO control AUC in same experiment: 49143
  area under confluence curve: 8680

## C[C@@H]1COCCN1c1cc(C2([S@](C)(=N)=O)CC2)nc(-c2cc[nH]c3nccc2-3)n1 + C=CC(=O)Nc1cc(Nc2nccc(-c3cn(C)c4ccccc34)n2)c(OC)cc1N(C)CCN(C)C [osimertinib]
PC9; test compound dose 1000 nM, dosing schedule: sequential, osimertinib-only DTP control AUC in same experiment: 15001, DMSO control AUC in same experiment: 22064
  area under confluence curve: 14300
PC9; test compound dose 1000 nM, dosing schedule: sequential, osimertinib-only DTP control AUC in same experiment: 15044, DMSO control AUC in same experiment: 30604
  area under confluence curve: 12300
PC9; test compound dose 1000 nM, dosing schedule: upfront, osimertinib-only DTP control AUC in same experiment: 20672, DMSO control AUC in same experiment: 30604
  area under confluence curve: 15900
PC9; test compound dose 1000 nM, dosing schedule: upfront, osimertinib-only DTP control AUC in same experiment: 24924, DMSO control AUC in same experiment: 22064
  area under confluence curve: 16500

## CS(=O)(=O)N1CCN(Cc2cc3nc(-c4cccc5[nH]ncc45)nc(N4CCOCC4)c3s2)CC1 + C=CC(=O)Nc1cc(Nc2nccc(-c3cn(C)c4ccccc34)n2)c(OC)cc1N(C)CCN(C)C [osimertinib]
PC9; test compound dose 1000 nM, dosing schedule: sequential, osimertinib-only DTP control AUC in same experiment: 1963, DMSO control AUC in same experiment: 30580
  area under confluence curve: 1580 ± 160
PC9; test compound dose 1000 nM, dosing schedule: upfront, osimertinib-only DTP control AUC in same experiment: 8618, DMSO control AUC in same experiment: 30580
  area under confluence curve: 4540 ± 320

## CCN1CCN(Cc2ccc(Nc3ncc(F)c(-c4cc(F)c5nc(C)n(C(C)C)c5c4)n3)nc2)CC1 [Abemaciclib] + C=CC(=O)Nc1cc(Nc2nccc(-c3cn(C)c4ccccc34)n2)c(OC)cc1N(C)CCN(C)C [osimertinib]
H1975; dosing schedule: sequential, osimertinib-only DTP control AUC in same experiment: 12533
  area under confluence curve: 8980
H1975; dosing schedule: upfront, osimertinib-only DTP control AUC in same experiment: 18969
  area under confluence curve: 5060
HCC2279; dosing schedule: sequential, osimertinib-only DTP control AUC in same experiment: 5698
  area under confluence curve: 4410
HCC2279; dosing schedule: upfront, osimertinib-only DTP control AUC in same experiment: 30623
  area under confluence curve: 12700
HCC2935; dosing schedule: sequential, osimertinib-only DTP control AUC in same experiment: 9121
  area under confluence curve: 4760
HCC2935; dosing schedule: upfront, osimertinib-only DTP control AUC in same experiment: 12748
  area under confluence curve: 9300
HCC4006; dosing schedule: sequential, osimertinib-only DTP control AUC in same experiment: 14882
  area under confluence curve: 8540
HCC4006; dosing schedule: upfront, osimertinib-only DTP control AUC in same experiment: 18913
  area under confluence curve: 4990
HCC827; dosing schedule: sequential, osimertinib-only DTP control AUC in same experiment: 18675
  area under confluence curve: 6450
HCC827; dosing schedule: upfront, osimertinib-only DTP control AUC in same experiment: 25542
  area under confluence curve: 7890
II-18; dosing schedule: sequential, osimertinib-only DTP control AUC in same experiment: 3520
  area under confluence curve: 1010
II-18; dosing schedule: upfront, osimertinib-only DTP control AUC in same experiment: 6532
  area under confluence curve: 2540
